# A number with no mark means an inactive call. Inconclusive results are not listed. Where a call stands in place of a potency, no number is given. Calls of active or inactive are those of the source. Unless noted, calls come from the whole dose curve; as a rule, active = well fitted curve in the direction sought with a large enough effect in the repeat runs; inconclusive = weak or mixed curves; inactive = no such curve, though single readings can be large; an effect the other way counts as inactive or inconclusive.
# Tests used:
# [1] = qHTS assay for small molecule agonists of the p53 signaling pathway (AID 651631; calls by dose curve; note: nearly all actives have a fitted effect of over 15% in size; note: potency is the fitted concentration of half-maximal effect)
# Procedure, shortened: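 Readout was fluorescence from the LiveBLAzer FRET substrate, applied for 2 h at room temperature after 16 h compound exposure at 37 °C. Cells were the p53RE-bla HCT-116 line, with beta-lactamase driven by p53 response elements.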
# [2] = qHTS assay for small molecules that induce genotoxicity in human embryonic kidney cells expressing luciferase-tagged ATAD5 (AID 651632); note: nearly all actives have a fitted effect of over 15% in size
# Procedure, shortened: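 Luminescent reporter readout, HEK293T ATAD5-luc line: 16 hr drug exposure (37C, 5% CO2) followed by Amplite, 30 min RT.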
# [3] = qHTS assay for small molecule agonists of the p53 signaling pathway - cell viability (AID 651633; calls by dose curve; note: nearly all actives have a fitted effect of over 30% in size)
# Procedure, shortened: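 p53RE-bla cells, seeded at 4,000 per well and rested 5 h at 37 C/5% CO2, received compounds in DMSO for 16 h at 37 C. CellTiter-Glo was then added, and luminescence was read after 30 min at room temperature to gauge cytotoxicity.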
# [4] = qHTS assay for small molecules that induce genotoxicity in human embryonic kidney cells expressing luciferase-tagged ATAD5 - cell viability (AID 651634; calls by dose curve; note: nearly all actives have a fitted effect of over 25% in size)
# Procedure, shortened: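 Viability read: CellTiter-Fluor fluorescence, 30 min at 37C. Cells: HEK293T, luciferase-tagged ATAD5. Exposure: 15.5 hr, 37C, 5% CO2, compound or DMSO vehicle.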
# [5] = qHTS assay for small molecule disruptors of the mitochondrial membrane potential - cell viability (AID 720634; calls by dose curve;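 note: human HepG2 liver cancer cells; nearly all actives have a fitted effect of over 20% in size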)
# Procedure, shortened: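 HepG2, 1 hr compound, 37 C. ATP luminescence via CellTiter-Glo, 30 min RT, same well as m-MPI.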
# [6] = qHTS assay to test for compound auto fluorescence at 535 nm (green) in HepG2 cells (AID 720675)
# [7] = qHTS assay to test for compound auto fluorescence at 460 nm (blue) in HEK293 cells (AID 720678)
# Procedure, shortened: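 Intrinsic compound fluorescence is recorded in live HEK293 cultures after overnight incubation at 37C, 5% CO2, using excitation 405 nm and emission 460 nm. Values are referenced to triamterene.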
# [8] = qHTS assay to test for compound auto fluorescence at 460 nm (blue) in HEK293 cell free culture (AID 720681)
# Procedure, shortened: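 Test compounds were pinned into cell-free culture medium (DMEM with 10% FBS) and fluorescence was read directly at Ex/Em 405/460 nm. Signals were expressed as fluorescence equivalents of triamterene, with DMSO vehicle as control.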
# [9] = qHTS assay to test for compound auto fluorescence at 590 nm (red) in HEK293 cell free culture (AID 720683)
# Procedure, shortened: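 Tox21 10K library compounds were pinned into cell-free DMEM with 10% FBS and fluorescence was read at excitation 540 nm. Activity is expressed as Rose Bengal sodium equivalency.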
# [10] = qHTS assay to test for compound auto fluorescence at 590 nm (red) in HepG2 cell free culture (AID 720684)
# Procedure, shortened: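 Measured in medium alone (MEM containing 10% FBS) following pintool addition of compound; emission at 590 nm with 540 nm excitation, referenced to Rose Bengal sodium.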
# [11] = qHTS assay to test for compound auto fluorescence at 460 nm (blue) in HepG2 cell free culture (AID 720685)
# Procedure, shortened: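 Compound (23 nL) or DMSO pinned into cell-free MEM with 10% FBS; blue fluorescence read at 405/460 nm excitation/emission, expressed as auto-fluorescence equivalency to triamterene.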
# [12] = qHTS assay to test for compound auto fluorescence at 535 nm (green) in HepG2 cell free culture (AID 720686)
# [13] = qHTS assay to test for compound auto fluorescence at 460 nm (blue) in HepG2 cells (AID 720687)
# Procedure, shortened: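 Cells (2,000/well in MEM with 10% FBS) attached overnight at 37 C, then were exposed to compound or DMSO for 1 hr at 37 C, 5% CO2. Fluorescence read at Ex/Em 405/460 nm, expressed as triamterene-equivalent signal.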
# [14] = target: Glucocorticoid receptor (Homo sapiens) (UniProt P04150); experiment: qHTS assay to identify small molecule agonists of the glucocorticoid receptor (GR) signaling pathway (AID 720691; active = well fitted activation curve with a large enough effect in the signal ratio in the repeat runs, not every such curve was filed as active; the % refers to the signal ratio); settings: GR-bla HeLa, beta-lactamase reporter ratio, 18 h; activation: at 62.4 µM (top of the series) unless noted
# Procedure, shortened: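 qHTS in GR-bla HeLa cells: 4 h settling at 37 C/5% CO2, 18 h compound incubation at 37 C, 2 h LiveBLAzer B/G FRET substrate at room temperature, fluorescence intensity measured.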
# [15] = target: Glucocorticoid receptor (Homo sapiens) (UniProt P04150); experiment: qHTS assay to identify small molecule antagonists of the glucocorticoid receptor (GR) signaling pathway (AID 720692; active = well fitted inhibition curve with a large enough effect in the signal ratio in the repeat runs, not every such curve was filed as active; the % refers to the signal ratio)
# Procedure, shortened: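 Inhibition of glucocorticoid signalling is measured in HeLa cells with a GRE-controlled beta-lactamase reporter; cells are co-treated with compound and 5 nM dexamethasone (final) for 18 h before FRET substrate readout.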
# [16] = qHTS assay for small molecule disruptors of the mitochondrial membrane potential (AID 720635); note: potency is the fitted concentration of half-maximal effect
# Procedure, shortened: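 HepG2 cells (2,000/well) attached overnight at 37C, then took compound for 1 hr at 37C, 5% CO2. Mito-MPS dye was added for 30 min; fluorescence was read at 490/535 nm (monomers) and 540/590 nm (aggregates).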
# [17] = qHTS assay to test for compound auto fluorescence at 590 nm (red) in HepG2 cells (AID 720674)
# Procedure, shortened: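 Rose Bengal sodium served as the red fluorophore standard. HepG2 monolayers (overnight attachment, MEM with 10% FBS) were exposed to test compounds for 1 hr at 37 C and read at Ex 540/Em 590 nm.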
# [18] = qHTS assay to test for compound auto fluorescence at 590 nm (red) in HEK293 cells (AID 720679)
# Procedure, shortened: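 Red autofluorescence, HEK293 cells: 2,000 cells/well; attach 4-5 hr 37C; add 23 nL cpd or DMSO; incubate o/n 37C 5% CO2; read Ex540/Em590; Rose Bengal sodium reference.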
# [19] = qHTS assay to test for compound auto fluorescence at 535 nm (green) in HEK293 cell free culture (AID 720682)
# Procedure, shortened: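 Compounds were pin-transferred into cell-free DMEM with 10% FBS, and green fluorescence was read at excitation 485 nm and emission 535 nm. Intensities were expressed as fluorescein-equivalent values.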
# [20] = qHTS assay to test for compound auto fluorescence at 535 nm (green) in HEK293 cells (AID 720680)
# Chain of Glucocorticoid receptor (Homo sapiens) (P04150 whole entry, looked up): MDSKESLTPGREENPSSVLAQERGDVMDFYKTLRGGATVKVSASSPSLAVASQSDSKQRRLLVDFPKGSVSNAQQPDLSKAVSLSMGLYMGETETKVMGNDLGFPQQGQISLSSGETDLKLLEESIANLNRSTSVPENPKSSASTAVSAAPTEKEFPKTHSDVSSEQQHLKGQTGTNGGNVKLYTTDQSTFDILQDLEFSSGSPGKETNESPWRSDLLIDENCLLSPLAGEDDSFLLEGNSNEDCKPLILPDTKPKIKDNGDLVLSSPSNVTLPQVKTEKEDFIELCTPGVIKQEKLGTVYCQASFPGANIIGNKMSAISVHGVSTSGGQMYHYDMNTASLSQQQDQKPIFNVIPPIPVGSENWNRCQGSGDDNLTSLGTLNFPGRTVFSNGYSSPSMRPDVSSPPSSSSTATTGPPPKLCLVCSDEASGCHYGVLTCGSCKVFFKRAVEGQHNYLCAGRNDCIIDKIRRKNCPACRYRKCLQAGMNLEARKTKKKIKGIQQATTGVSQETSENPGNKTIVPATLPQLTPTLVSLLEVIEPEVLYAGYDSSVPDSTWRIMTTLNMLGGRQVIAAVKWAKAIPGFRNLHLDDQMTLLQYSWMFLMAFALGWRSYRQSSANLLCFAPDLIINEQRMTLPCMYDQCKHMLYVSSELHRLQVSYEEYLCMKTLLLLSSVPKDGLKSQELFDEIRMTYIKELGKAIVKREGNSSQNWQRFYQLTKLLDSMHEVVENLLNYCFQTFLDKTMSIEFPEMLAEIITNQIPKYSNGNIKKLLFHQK
smiles,measurement,setting,value
NCC(=O)CCC(=O)O,Potency,[1],inactive
same,Potency,[2],inactive
same,Potency,[3],inactive
same,Potency,[4],inactive
same,Potency,[5],inactive
same,Potency,[6],inactive
same,outcome,[7],inactive
same,outcome,[8],inactive
same,Potency,[9],inactive
same,Potency,[10],inactive
same,outcome,[11],inactive
same,Potency,[12],inactive
same,outcome,[13],inactive
same,Potency,[14],inactive
same,Potency,[15],inactive
COC(=O)C1=C(C)NC(COC(N)=O)=C(C(=O)OC(C)C)C1c1cccc(Cl)c1Cl (configuration not stated),Potency,[1],16.8 µM (active)
same,Potency,[2],inactive
same,Potency,[3],inactive
same,Potency,[4],inactive
same,Potency,[16],26.6 µM (active)
same,Potency,[17],inactive
same,Potency,[6],inactive
same,Potency,[18],inactive
same,outcome,[19],inactive
same,Potency,[9],inactive
same,Potency,[10],inactive
same,Potency,[12],inactive
C=C(C)C(=O)OCCOCC,Potency,[1],inactive
same,Potency,[2],inactive
same,Potency,[4],inactive
same,Potency,[5],inactive
same,Potency,[17],inactive
same,Potency,[6],inactive
same,outcome,[7],inactive
same,Potency,[18],inactive
same,outcome,[8],inactive
same,Potency,[9],inactive
same,Potency,[10],inactive
same,outcome,[11],inactive
same,Potency,[12],inactive
same,outcome,[13],inactive
CCOc1ccc(O)cc1,Potency,[1],inactive
same,Potency,[3],inactive
same,Potency,[4],inactive
same,Potency,[5],inactive
same,Potency,[6],inactive
same,outcome,[7],inactive
same,Potency,[18],inactive
same,outcome,[20],inactive
same,outcome,[8],inactive
same,outcome,[19],inactive
same,Potency,[9],inactive
same,Potency,[10],inactive
same,outcome,[11],inactive
same,Potency,[12],inactive
same,outcome,[13],inactive
same,Potency,[14],inactive
Clc1ccc(Cn2c(CN3CCCC3)nc3ccccc32)cc1,Potency,[1],inactive
same,Potency,[2],inactive
same,Potency,[3],inactive
same,Potency,[4],inactive
same,Potency,[5],inactive
same,"fluorescence, % of fluorescein control",[6],0.097% [at 18.6 µM]
same,"fluorescence, % of triamterene",[7],0.123% [at 18.6 µM]
same,"fluorescence, % of fluorescent control",[18],0.574% [at 18.6 µM]
same,"fluorescence, % of fluorescent control",[8],-0.0089% [at 18.6 µM]
same,activity change,[19],-0.0526% [at 18.6 µM]
same,"fluorescence, % of fluorescent control",[9],0.147% [at 18.6 µM]
same,"fluorescence, % of Rose Bengal",[10],-0.0239% [at 18.6 µM]
same,"fluorescence, % of fluorescent control",[11],0.0634% [at 18.6 µM]
same,"fluorescence, % of fluorescein control",[12],-0.0084% [at 18.6 µM]
same,Potency,[14],inactive
O=C(O)CNCC(=O)O,activation,[1],-5.9% [at 8.3 µM]
same,"activity change, negative = cytotoxicity",[3],6.66% [at 8.08 µM]
same,"activity, negative = cytotoxicity",[4],24.8% [at 8.08 µM]
same,"activity change, negative = cytotoxicity",[5],-5.3% [at 8.08 µM]
same,"ratio activity, negative = MMP loss",[16],15% [at 8.08 µM]
same,"fluorescence, relative to Rose Bengal",[17],-0.419% [at 3.72 µM]
same,"fluorescence, % of fluorescein control",[6],-0.0488% [at 3.72 µM]
same,"fluorescence, % of triamterene",[7],-0.267% [at 3.72 µM]
same,"fluorescence, % of fluorescent control",[18],-0.0175% [at 3.72 µM]
same,"fluorescence, % of fluorescein",[20],-0.0204% [at 3.72 µM]
same,"fluorescence, % of fluorescent control",[8],-0.259% [at 3.72 µM]
same,activity change,[19],-0.144% [at 3.72 µM]
same,"fluorescence, % of fluorescent control",[9],-0.223% [at 3.72 µM]
same,"fluorescence, % of Rose Bengal",[10],-0.109% [at 3.72 µM]
same,"fluorescence, % of fluorescent control",[11],-0.156% [at 3.72 µM]
same,"fluorescence, % of fluorescein control",[12],-0.0374% [at 3.72 µM]
same,"fluorescence, % of fluorescent control",[13],-0.0767% [at 3.72 µM]
same,activation,[14],-1.96% [at 6.9 µM]
O=CC1CC=CCC1 (configuration not stated),Potency,[1],inactive
same,Potency,[2],inactive
same,Potency,[4],inactive
same,Potency,[5],inactive
same,Potency,[16],inactive
same,Potency,[17],inactive
same,Potency,[6],inactive
same,outcome,[7],inactive
same,Potency,[18],inactive
same,outcome,[20],inactive
same,outcome,[8],inactive
same,outcome,[19],inactive
same,Potency,[9],inactive
same,Potency,[10],inactive
same,outcome,[11],inactive
same,Potency,[12],inactive
same,outcome,[13],inactive
